Assay outcomes from PubChem BioAssay.
Most compounds without a hit are left out; they make up all but 19% or so of the library.
DT40 TDP1 CPT: qHTS for Inhibitors of human tyrosyl-DNA phosphodiesterase 1 (TDP1): qHTS in cells in presence of CPT; chicken DT40 Tdp1-/-;hTDP1 cells + 20 nM CPT, ATP luminescence, 48 h; Potency, µM (highest dose often 46.2 µM), for the others: at the top dose activity change, negative = growth inhibition, most hits filed as inhibitors; 420,000 compounds, 12% hits; further: potency means the concentration at half of the fitted maximal effect; nearly all actives have a fitted effect of over 55% in size
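Chicken DT40 Tdp1-/- cells stably complemented with human TDP1 were seeded at 400 cells/well in medium containing 20 nM camptothecin, exposed to pin-transferred compounds, and grown at 37 °C for at least 48 hr. Viability was read as ATP luminescence.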
TDP1 cell noCPT: qHTS for Inhibitors of human tyrosyl-DNA phosphodiesterase 1 (TDP1): qHTS in cells in absence of CPT. DT40 Tdp1-/- hTDP1 cells, no CPT, ATP luminescence, 48 h. Potency, µM (series often up to 46.2 µM), inactives show at the top dose activity change, negative = growth inhibition, most hits filed as inhibitors. 420,000 compounds, 15% hits. AID 686978, 2013; further: potency means the concentration at half of the fitted maximal effect; nearly all actives have a fitted effect of over 55% in size
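Chicken DT40 Tdp1-/- cells complemented with human TDP1, screened without camptothecin (DMSO vehicle only), 400 cells/well. Compounds pin-transferred, cells incubated at 37 °C for at least 48 hr. Growth read as ATP-dependent luminescence (CellTiter-Glo, 30 min at RT).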
HT1080-NT tox: qHTS for induction of synthetic lethality in tumor cells producing 2HG: qHTS for the HT-1080-NT fibrosarcoma cell line | HT-1080-NT fibrosarcoma viability, CellTiter-Glo ATP luminescence, 48 h | Potency, µM (top dose mostly 46.1 µM), without a hit: at the highest dose activity, negative = less viability, usual class: cytotoxic | 360,000 compounds, 1.6% hits;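 further: NT is the 2HG producing partner of a matched IDH1 knockdown line; potency means the concentration at half of the fitted maximal effect; 0% = DMSO-treated cells and -100% = media-only wells without cells; nearly all actives have a fitted effect of over 55% in size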
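Fibrosarcoma NT cells, 750 per well in 5% FBS RPMI, were exposed to compound for 48 hours. Viability: CellTiter-Glo luminescence.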
ELG1 repair inh: qHTS screen for small molecules that inhibit ELG1-dependent DNA repair in human embryonic kidney (HEK293T) cells expressing luciferase-tagged ELG1. HEK293T ELG1-luciferase reporter, luminescence, 16 h; DNA damage induced by 5-fluorouridine. Potency, µM (titrated, usually from 46.1 µM), without a hit: top-dose activity change, negative = inhibition, actives largely listed as inhibitors. 330,000 compounds, 2.3% hits. AID 504467, 2011; further: potency means the concentration at half of the fitted maximal effect; nearly all actives have a fitted effect of over 55% in size
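Cells (2,000 per well) received 5-fluorouridine plus test compound or DMSO and were incubated 16 hr at 37 °C, 5% CO2. Luciferase activity was read by luminescence 30 min after ONE-Glo addition; signal suppression marked inhibition of damage-induced ELG1 function.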
IL-1B inflam inh: qHTS for Inhibitors of Inflammasome Signaling: IL-1-beta AlphaLISA Primary Screen; THP-1 LPS/ATP IL-1B secretion, AlphaLISA, 16 h; stronger effect = lower value; activity change, % at 57.5 µM; 360,000 compounds, 4.7% hits; AID 743279, 2014; in the data active means activity change below about -50%; inconclusive means mostly about -30% to -49%
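THP-1 cells pretreated 1 hr with compounds (up to 57.5 uM final), then stimulated with LPS (250 ng/mL final) plus ATP (1.25 mM final); secreted IL-1B measured by AlphaLISA after 16 hr, decreased signal indicating inhibition.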
HT1080 IDH1KD tx: qHTS for induction of synthetic lethality in tumor cells producing 2HG: qHTS for the HT-1080-IDH1KD cell line; Potency, µM (titrated, usually from 46.1 µM), inactives show at the top dose activity, negative = toxicity, hits mostly cytotoxic; 360,000 compounds, 2% hits; HT-1080 IDH1 knockdown viability, ATP luminescence, 48 h;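 further: potency means the concentration at half of the fitted maximal effect; 0% = DMSO wells and -100% = cell-free medium wells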
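After a 2 h attachment period, IDH1KD HT-1080 cells took pin-transferred compound for 48 h at 37 °C; ATP-based luminescence after 10 min room-temperature reagent incubation reported viability.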
The depositor's hits bear a star; u = inconclusive; x = no result shown. Unless noted, the call rests on the fitted dose curve; in most records, active means well fitted curve in the direction sought with a large enough effect; inconclusive means small, poorly fitted or top-dose-only effect, or another doubt; inactive means no such curve, though single readings can be large; an effect the other way counts as inactive or inconclusive. Unless noted, on the % scale 0 is the no-effect control and ±100 the full control effect.

SMILES | DT40 TDP1 CPT | TDP1 cell noCPT | HT1080-NT tox | ELG1 repair inh | IL-1B inflam inh | HT1080 IDH1KD tx
O=C(Nc1ccc(Cl)cc1Cl)c1cc(S(=O)(=O)N2CCN(c3ccccc3F)CC2)ccc1F | 9.2µM* | 8.2µM* | x | x | x | x
CCN(CC)S(=O)(=O)c1ccc2[nH]c(=O)cc(C(=O)Nc3ccccc3N3CCOCC3)c2c1 | 2% | 11% | 10% | -25% | -4 | 8%
Cc1cccc(Nc2nnc(SCC(=O)NC(=O)Nc3ccc4c(c3)OCCO4)s2)c1 | u | u | 23µM* | u | 28 | u
CC(C)(C)OC(=O)N1CCC[C@H]1C(=O)N1CCC[C@H]1C(=O)NCc1ccncc1 | -17% | -11% | 14% | x | 0 | 20%
Cc1ccc(NC(=O)NCCN2CCCCC2)cc1 | -19% | -2% | 1% | u | -6 | 2%
Cc1noc(C)c1COc1cccc(C(=O)Nc2ccc(Br)cc2F)c1 | 8.2µM* | 6.5µM* | u | u | -1 | u
O=C(OC1CO[C@H]2O[C@@H]1[C@H](OC(=O)c1ccccc1)[C@H]2OC(=O)c1ccccc1)c1ccccc1 (stereo not given in full) | 15% | -6% | 4% | x | 4 | 0%
CC(C)CCc1noc(CN2CCN(CC(=O)NC(C)C)CC2)n1 | 26µM* | 26µM* | -12% | u | 22 | -5%
CCN(CC)CCn1c(NC(=O)c2ccc(C)cc2)nc2ccccc21 | -19% | u | u | u | 44 | -10%
NC(=O)CC(NC(=O)c1ccccc1)c1ccc(NCc2ccccc2)c([N+](=O)[O-])c1 (stereo not given) | 21µM* | 23µM* | -1% | -10% | -7 | -3%
CNc1nc(-c2c[nH]c3ccccc23)cs1 | u | u | u | 24% | u | u
O=C(NCC(=O)N1CCCC1)c1ccc(Cl)cc1 | -2% | -2% | 2% | u | -1 | 24%
COc1ccc(C2/C=C\CN(C(=O)OCc3ccccc3)CC(=O)N2Cc2ccc(F)cc2)cc1 (stereo not given) | u | u | -24% | -9% | 50 | u
O=C(CCN1C(=O)/C(=C/c2ccccc2Cl)SC1=S)NC1=NCCS1 | 4% | u | 16% | -9% | 13 | 2%
Cc1ccc(-n2nc3c(N4CCC(C(=O)NCCc5ccccc5C)CC4)nnc(C)c3c2C)cc1 | 16µM* | 5.8µM* | -7% | 12% | -11 | -4%
Cc1ccc2c(c1)C1CN(C)CCC1N2S(=O)(=O)c1ccccc1F (stereo not given) | 4% | 18% | -12% | 10% | -51* | -6%
CN(Cc1cccs1)c1ncnc2sccc12 | u | 16µM* | -23% | -14% | -21 | -18%
CCN(C(=O)CSc1nnnn1C)C1CCCCC1 | u | -28% | 0% | 11% | 5 | -9%
COc1ccc(NS(=O)(=O)c2ccc(NC(=O)c3cnn4c(C(F)F)cc(-c5ccc(C)cc5)nc34)cc2)cc1 | x | x | x | -1% | x | x
CCOc1ccc(OCCC(=O)N(CC)CC(=O)Nc2ccccc2OC)cc1 | u | u | 1% | x | -13 | -6%
NC(=O)C1(N2CCCCC2)CCN(C(=O)c2cc(COc3c(F)cccc3F)on2)CC1 | u | u | 16% | x | 11 | 1%
